In PubChem BioAssay (NCI) one finds growth inhibition data, which are given here for 38 molecules.

Compounds without any hit were thinned out: in the full panel of roughly 79,000, 15% have a hit. A number with no mark means an inactive call. The source made the active and inactive calls. No stated cut-off is given here; in the data, active means growth inhibition above about 70%; inactive means the rest.

One assay is described as follows: NCI Yeast Anticancer Drug Screen. Data for the sgs1 strain (AID 173).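 Further: 0% = growth of vehicle-only control cultures.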 As to conditions: S. cerevisiae sgs1 mutant, at 11.0 µM, active compounds read high. In a few lines:
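A genetically defined yeast mutant is incubated with the test compound, and its growth is compared to that of the same strain given vehicle.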
`O=[N+]([O-])c1cc[n+]([O-])cc1`: the growth inhibition was -8%.

Turning to `CC1(C)CC(=O)C(/C=N/c2nc(-c3ccccc3)cs2)=C(O)C1`, the growth inhibition was 26%.

In the case of `Nc1nc(N)c2nc(CNc3ccc(C(=O)NC(CCC(=O)O)C(=O)O)cc3F)cnc2n1` (stereo unspecified), the growth inhibition was 15%.

Regarding `COC(=O)CC1(O)C(/C=C/c2ccccc2)C(C(=O)OC)C(=O)C(C(=O)OC)C1C(=O)OC` (stereo unspecified), the growth inhibition is 1%.

For `CC(C)(C)c1ccc(NS(=O)(=O)c2ccc(N)cc2)cc1`, the growth inhibition was 14%.

Take `CCN(CC)CCNc1ccc([N+](=O)[O-])c2nc3ccccc3c(N)c12`: the growth inhibition was 6%.

In the case of `CCCCN(CCCC)C(=O)/C=C/c1ccccc1`, the growth inhibition is 8%.

Turning to `O=c1[nH]c(-c2ccccc2)nc2c1sc1nc3ccccc3n12`, the growth inhibition is -39%.

For `O=[N+]([O-])c1ccc2c(c1)/C(=N/N=C1c3ccccc3Cc3ccccc31)c1cc([N+](=O)[O-])cc([N+](=O)[O-])c1-2`, the growth inhibition was 99% (active).

For the molecule `CC(C)C(C)/C=C\C(C)C1CCC2C3=CC=C4CC(O)CCC4(C)C3CCC21C` (stereo unspecified), the growth inhibition is -3%.

As to `O=C1Nc2ccc(Br)cc2C1=Nc1ccc2c(c1)OCO2`, the growth inhibition was -30%.

In the case of `CCCCOCn1c(=O)[nH]c(=O)c2cc(Br)ccc21`, the growth inhibition is -16%.

For `Cc1ccc(S/C(=C\C(=O)O)c2ccccc2)cc1`, the growth inhibition was 12%.

Regarding `O=[N+]([O-])/C=C/c1cc(Cl)c(/C=C/[N+](=O)[O-])cc1Cl`, the growth inhibition is 14%.

`Cc1cc(S(=O)(=O)Nc2nnc3cnc4ccccc4n23)c(S)cc1Cl`: the growth inhibition was 2%.

Regarding `O=C(/C=C/c1cc(Cl)cc(Cl)c1O)c1cccc(O)c1`, the growth inhibition is 78% (active).

In the case of `NC1CCCCC1N.Nc1c(N=Nc2ccc(-c3ccc(N=Nc4cc(S(=O)(=O)[O-])c5ccccc5c4N)cc3)cc2)cc(S(=O)(=O)[O-])c2ccccc12.[OH3+].[OH3+].[Pt+4]`, the growth inhibition is 95% (active).

Take `COC(=O)CCC(NC(=S)N/N=C(\C)c1ccccn1)C(=O)OC` (stereo unspecified): the growth inhibition was 20%.

As to `NC(=O)C(=O)NNc1ccccc1`, the growth inhibition is 59%.

`COc1cc(C2SCC(=O)N2c2ccc(-c3ccc(-n4c(-c5ccccc5)nc5ccccc5c4=O)cc3)cc2)ccc1O` (stereo unspecified): the growth inhibition is 0%.

Take `COc1ccc(/C=C/c2sc3ccccc3[n+]2CCCCI)cc1OC`: the growth inhibition was -2%.

With `Cc1c(C(C)C)cc(OCCO)cc1C(C)C`, the growth inhibition was -1%.

With `Cc1cc(NCCCCCCCCNc2cc(C)nc3cc(N)ccc23)c2ccc(N)cc2n1`, the growth inhibition is 65%.

As to `C=C(Cl)COC(=O)Nc1cccc(Cl)c1`, the growth inhibition was 13%.

Regarding `CC(=O)OC1CC2C(C)(C)C(=O)C=C[C@]2(C)C2CCC3(C)C(=CCC3[C@H](CO)C[C@H](O)C(=O)C(C)(C)O)[C@]12C` (stereo partly specified), the growth inhibition was 60%.

In the case of `COc1ccc(/C=C/C(=O)c2ccccc2)cc1OC`, the growth inhibition is 5%.

Turning to `COc1c(O)c(C=O)c(Br)c(C=O)c1O`, the growth inhibition was 12%.

As for `O=[N+]([O-])c1cc(Cl)cnc1Br`, the growth inhibition is 30%.

Turning to `Cc1ccc2c(c1)C1(SC(C)C(=O)N1c1ccc(Cl)cc1)C(=O)N2` (stereo unspecified), the growth inhibition is 25%.

In the case of `COc1cc(CSc2ccc(O)cc2)cc(O)c1O`, the growth inhibition was -1%.

Take `Cc1ccc2c3ccc4c(c3n(C)c2c1)C(=O)C=CC4=O`: the growth inhibition was -16%.

As to `O=C(Nc1ccc(Cl)cc1)Nc1nnc2nc(C(C(=O)c3cccc([N+](=O)[O-])c3Cl)c3nc4nnc(NC(=O)Nc5ccc(Cl)cc5)n4[nH]c3=O)c(=O)[nH]n12`, the growth inhibition was -2%.

Take `O=C(O)C1CC(c2ccccc2)=NN1c1ccccc1` (stereo unspecified): the growth inhibition is -16%.

With `CCCCc1ccc(-n2c(C)c(COC(=O)NC)c(COC(=O)NC)c2C)cc1`, the growth inhibition is 47%.

Regarding `CCC(=O)c1cc(C(=O)C(=S)SC)cc(C(=O)C(=S)SC)c1`, the growth inhibition is 98% (active).

As for `CCn1c(O)c(C=Nc2ccccc2)s/c1=N/Nc1nc(-c2ccccc2)cs1`, the growth inhibition is 13%.

With `Cc1ccccc1N=C(NO)c1ccccc1`, the growth inhibition was 15%.

Turning to `Cc1nc2ccccc2nc1NNc1ccccc1`, the growth inhibition was 8%.

The same assay, now with this note: S. cerevisiae sgs1 mutant, at 33.0 µM, active compounds read high.
In the case of `O=[N+]([O-])c1cc[n+]([O-])cc1`, the growth inhibition is 33%.

As for `CC1(C)CC(=O)C(/C=N/c2nc(-c3ccccc3)cs2)=C(O)C1`, the growth inhibition was 63%.

On to `Nc1nc(N)c2nc(CNc3ccc(C(=O)NC(CCC(=O)O)C(=O)O)cc3F)cnc2n1` (stereo unspecified), for which the growth inhibition was 41%.

As to `COC(=O)CC1(O)C(/C=C/c2ccccc2)C(C(=O)OC)C(=O)C(C(=O)OC)C1C(=O)OC` (stereo unspecified), the growth inhibition was 4%.

`CC(C)(C)c1ccc(NS(=O)(=O)c2ccc(N)cc2)cc1`: the growth inhibition was 17%.

Take `CCN(CC)CCNc1ccc([N+](=O)[O-])c2nc3ccccc3c(N)c12`: the growth inhibition was -2%.

For `CCCCN(CCCC)C(=O)/C=C/c1ccccc1`, the growth inhibition was 33%.

`O=c1[nH]c(-c2ccccc2)nc2c1sc1nc3ccccc3n12`: the growth inhibition was -38%.

As for `O=[N+]([O-])c1ccc2c(c1)/C(=N/N=C1c3ccccc3Cc3ccccc31)c1cc([N+](=O)[O-])cc([N+](=O)[O-])c1-2`, the growth inhibition is 99% (active).

Regarding `CC(C)C(C)/C=C\C(C)C1CCC2C3=CC=C4CC(O)CCC4(C)C3CCC21C` (stereo unspecified), the growth inhibition was -6%.

As to `O=C1Nc2ccc(Br)cc2C1=Nc1ccc2c(c1)OCO2`, the growth inhibition was -37%.

As for `CCCCOCn1c(=O)[nH]c(=O)c2cc(Br)ccc21`, the growth inhibition is -18%.

For `Cc1ccc(S/C(=C\C(=O)O)c2ccccc2)cc1`, the growth inhibition is 25%.

As for `O=[N+]([O-])/C=C/c1cc(Cl)c(/C=C/[N+](=O)[O-])cc1Cl`, the growth inhibition was 52%.

Consider `Cc1cc(S(=O)(=O)Nc2nnc3cnc4ccccc4n23)c(S)cc1Cl`, for which the growth inhibition was 22%.

Regarding `O=C(/C=C/c1cc(Cl)cc(Cl)c1O)c1cccc(O)c1`, the growth inhibition was 98% (active).

As to `NC1CCCCC1N.Nc1c(N=Nc2ccc(-c3ccc(N=Nc4cc(S(=O)(=O)[O-])c5ccccc5c4N)cc3)cc2)cc(S(=O)(=O)[O-])c2ccccc12.[OH3+].[OH3+].[Pt+4]`, the growth inhibition is 93% (active).

As to `COC(=O)CCC(NC(=S)N/N=C(\C)c1ccccn1)C(=O)OC` (stereo unspecified), the growth inhibition is 67%.

For `NC(=O)C(=O)NNc1ccccc1`, the growth inhibition was 92% (active).

Regarding `COc1cc(C2SCC(=O)N2c2ccc(-c3ccc(-n4c(-c5ccccc5)nc5ccccc5c4=O)cc3)cc2)ccc1O` (stereo unspecified), the growth inhibition was 2%.

Consider `COc1ccc(/C=C/c2sc3ccccc3[n+]2CCCCI)cc1OC`, for which the growth inhibition is 84% (active).

On to `Cc1c(C(C)C)cc(OCCO)cc1C(C)C`, for which the growth inhibition is -3%.

As to `Cc1cc(NCCCCCCCCNc2cc(C)nc3cc(N)ccc23)c2ccc(N)cc2n1`, the growth inhibition is 95% (active).

Take `C=C(Cl)COC(=O)Nc1cccc(Cl)c1`: the growth inhibition is 63%.

On to `CC(=O)OC1CC2C(C)(C)C(=O)C=C[C@]2(C)C2CCC3(C)C(=CCC3[C@H](CO)C[C@H](O)C(=O)C(C)(C)O)[C@]12C` (stereo partly specified), for which the growth inhibition was 87% (active).

For the molecule `COc1ccc(/C=C/C(=O)c2ccccc2)cc1OC`, the growth inhibition was 51%.

Consider `COc1c(O)c(C=O)c(Br)c(C=O)c1O`, for which the growth inhibition was 53%.

For `O=[N+]([O-])c1cc(Cl)cnc1Br`, the growth inhibition is 40%.

`Cc1ccc2c(c1)C1(SC(C)C(=O)N1c1ccc(Cl)cc1)C(=O)N2` (stereo unspecified): the growth inhibition is 94% (active).

`COc1cc(CSc2ccc(O)cc2)cc(O)c1O`: the growth inhibition is -1%.

As for `Cc1ccc2c3ccc4c(c3n(C)c2c1)C(=O)C=CC4=O`, the growth inhibition was 16%.

Consider `O=C(Nc1ccc(Cl)cc1)Nc1nnc2nc(C(C(=O)c3cccc([N+](=O)[O-])c3Cl)c3nc4nnc(NC(=O)Nc5ccc(Cl)cc5)n4[nH]c3=O)c(=O)[nH]n12`, for which the growth inhibition is 1%.

On to `O=C(O)C1CC(c2ccccc2)=NN1c1ccccc1` (stereo unspecified), for which the growth inhibition is 20%.

As for `CCCCc1ccc(-n2c(C)c(COC(=O)NC)c(COC(=O)NC)c2C)cc1`, the growth inhibition is 98% (active).

In the case of `CCC(=O)c1cc(C(=O)C(=S)SC)cc(C(=O)C(=S)SC)c1`, the growth inhibition was 98% (active).

On to `CCn1c(O)c(C=Nc2ccccc2)s/c1=N/Nc1nc(-c2ccccc2)cs1`, for which the growth inhibition is 22%.

For `Cc1ccccc1N=C(NO)c1ccccc1`, the growth inhibition was 62%.

Turning to `Cc1nc2ccccc2nc1NNc1ccccc1`, the growth inhibition was 16%.
